Source: PubChem (several laboratories)
NLRP3 yeast inh: blocks the NALP3 inflammasome reconstituted in yeast; Yeast reconstituted NLRP3/ASC/caspase-1, beta-gal luminescence, 24 h; inhibition, % at 10 µM; 330,000 tested, 0.39% active; AID 2825;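 active means inhibition of 50% or more; inactive means inhibition below 50%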;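 further: plate controls were induced DMSO wells for no effect and uninduced yeast grown without galactose for full effect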
NALP1 inh: blocks the NALP1 inflammasome reconstituted in yeast; S. cerevisiae NALP1/ASC/caspase-1 growth, X-gal OD620, 72 h; inhibition, % at 10 µM; 280,000 tested, 0.61% active; AID 2071; in the data active means inhibition mostly above about 24%, no sharp cut-off; inactive means mostly below about 32%
SUMO Mot1 rescue: SUMOylation pathway inhibition by Mot1-301 growth rescue. 320,000 tested, 1% active. growth rescue, % at 18.8 µM. S. cerevisiae Mot1-301 growth rescue, ATP luminescence, 38.5C; percent above DMSO median, 100 means doubled;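 active means every valid replicate shows activation above 250% relative to neutral control wells; inactive means the rest, any valid replicate at or below 250%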;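 further: OY570 slx delta 5 strain wells were the positive control but not used for scaling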
PolyA inhibitor: inhibitors of polyadenylation in S. cerevisiae; S. cerevisiae SKY197-pL101 polyadenylation reporter, beta-gal luminescence; efflux-impaired pdr1/pdr3 knockout yeast; score 100 = 6 SD above DMSO; activity score, % at 12 µM; 300,000 tested, 0.02% active;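 active means lowest replicate activity score at least 50, where 100 means six control SD above control mean; inconclusive means lowest score under 50 but half or more replicates reach 50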;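 further: yeast exposed to compound for 9 h at 30 °C; higher score means more reporter readthrough which indicates perturbed polyadenylation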
NALP3 confirm: NALP3 inhibition confirmation in yeast. shares compounds with NLRP3 yeast inh. yeast expressing human NALP3, luminescence. inhibition, % at 10 µM. 1,300 tested, 81% active. AID 435006; in the data active means inhibition above about 48%
Casp1 ASC ctr: counter-screen for NALP3 inhibitors: yeast caspase-1-ASC. shares compounds with NLRP3 yeast inh. yeast expressing Caspase-1-ASC, luminescence counter screen. 1,000 tested, 66% active. inhibition, % at 10 µM
NALP3 retest: retest-confirmed inhibitor of NALP3 in yeast; inhibition, % at 10 µM; shares compounds with NLRP3 yeast inh; 1,000 tested, 53% active; yeast expressing human NALP3, luminescence read-out; AID 488794
* = called active by the depositor; ? = inconclusive; . = not tested or not shown; + = active, no number. The list is not random: actives were taken first. Their share in the collection is about 1.8%. Unless noted, no stated cut-off is given here; in the data, active means inhibition above about 50%; inactive means the rest.

SMILES	NLRP3 yeast inh	NALP1 inh	SUMO Mot1 rescue	PolyA inhibitor	NALP3 confirm	Casp1 ASC ctr	NALP3 retest
COc1cc(C2C(=O)c3ccccc3C2=O)ccc1O	66*	19	-16	2	68*	66*	46
Cc1ccc(CNC(=O)C2c3ccccc3C(=O)N(C)C2c2c[nH]c3ccccc23)o1 (stereo unspecified)	20	27	-2	0	.	.	.
O=C(C1CCN(S(=O)(=O)c2cccc3nsnc23)CC1)N1CCn2c1nc1ccccc12	74*	6	-7	-28	75*	66*	75*
Cc1cc(C)nc(SCC(=O)OCC(=O)Nc2ccccc2)n1	5	21	-13	12	.	.	.
CC(C)n1cc(C(=O)c2ccccc2O)cc(C#N)c1=O	7	4	18	-5	.	.	.
Nc1nonc1-n1nnc(C(=O)N/N=C/c2cccc(F)c2)c1CN1CCCCCC1	-4	.	134	6	.	.	.
CCOc1cc(/C=N/N2C(=O)NC3(CCCCC3)C2=O)cc(Br)c1O	6	6	47	8	.	.	.
Cc1ccc(CCC(=O)Nc2ccc(Cl)cc2)o1	16	17	-9	-12	.	.	.
COC(=O)Cn1nc(-c2ccccc2)c2ccccc21	97*	103*	-17	-51	99*	99*	98*
CCCOc1ccc(C(=O)NNC(=S)NC(=O)c2cccs2)cc1	56*	15	-4	-16	77*	36	55*
CC(=O)OC(C)(C)C1Cc2cc3ccc(=O)oc3cc2O1 (stereo unspecified)	11	21	265	-13	.	.	.
CC1(c2nnc(-c3ccccc3)o2)CC(c2ccc(Cl)cc2)=NO1 (stereo unspecified)	52*	6	-10	-5	56*	26	22
CCc1cc(C(=O)Nc2cc(Cl)ccc2N2CCN(C)CC2)sc1C	67*	.	112	3	79*	77*	73*
CCCCN1C(=O)/C(=C/C=C2\SCCN2C)SC1=S	58*	4	.	-16	48	64*	65*
Cn1cccc1/C=C1\Cc2ccccc2C1=O	54*	2	-29	13	69*	.	.
O=C1c2cccc(O)c2C(=O)c2c(O)cccc21	60*	76	-53	1	64*	.	.
CCc1nc(SCc2cccnc2)c2c(=O)n(C)c(=O)n(C)c2n1	53*	.	-7	1	68*	58*	48
Cc1ccc(-c2nnn(CC(=O)N(c3cccc(F)c3)C(C(=O)NC3CCCC3)c3ccco3)n2)o1 (stereo unspecified)	3	21	20	-4	.	.	.
N#C/C(=C/c1cccs1)c1nc2ccccc2[nH]1	80*	63	8	1	70*	84*	88*
Cc1ccc2c(c1)nnn2C1CCN(C(=O)NCc2ccccc2)CC1	-11	12	-11	-4	.	.	.
CCCC(=O)Nc1ccc(-c2nc3ncccc3o2)cc1	22	9	-7	-18	.	.	.
Cc1ccc2c(c1)CCCN2C(=O)c1cc(C)c(C)s1	52*	.	.	.	59*	44	35
CC(=O)[C@H]1CCC2C3CC=C4C[C@@H](O)CC[C@]4(C)C3CC[C@@]21C (stereo partly specified)	53*	.	91	.	64*	.	.
COc1ccc(Nc2cc(C)c3ccc(O)cc3n2)cc1	76*	+	-2	0	91*	.	.
Nc1ccccc1SC/C=C/CSc1ccccc1N	52*	9	74	18	57*	45	40
SMILES	NLRP3 yeast inh	NALP1 inh	SUMO Mot1 rescue	PolyA inhibitor	NALP3 confirm	Casp1 ASC ctr	NALP3 retest
Cc1ccc(C(=O)C(OC(=O)c2cnccn2)c2ccccc2)cc1 (stereo unspecified)	-33	4	1	-2	.	.	.
O=C(Cc1ccc(Cl)cc1)N1CCc2ccccc2C1	53*	.	58	-12	32	.	.
O=S(=O)(Nc1ccc(N=Nc2ccccc2)cc1)c1ccccc1	59*	36	13	-42	3	.	.
Cc1cc(=O)oc2c3c(cc(OCC(=O)N4CCC(C(=O)O)CC4)c12)OC(C)(C)CC3	17	2	16	0	.	.	.
CCCCCC(=O)N1CCN(CCN=CC2=C(O)CC(c3ccc(OC)cc3)CC2=O)CC1 (stereo unspecified)	55*	23	8	-6	72*	46	48
O=c1[nH]n(-c2ccccc2)c(=O)c2ccccc12	18	31	4	.	.	.	.
Cc1ccc(Cl)cc1NC(=O)c1cnn2c1NC(c1ccco1)CC2C(F)(F)F (stereo unspecified)	58*	-2	72	25	66*	72*	57*
Cc1ccc(-c2nnc(OCC3CCCO3)c3ccccc23)cc1 (stereo unspecified)	17	1	5	5	.	.	.
N#CCC(=O)Nc1nc(-c2ccc3c(c2)OCCO3)cs1	10	13	-6	-7	.	.	.
O=C(N/N=C/C(Br)=C\c1ccccc1)c1ccco1	64*	8	182	9	77*	74*	54*
NCCC(=O)N1c2ccccc2Sc2ccc(Cl)cc21	73*	23	-23	5	85*	78*	87*
O=C1CC(c2ccccc2)Sc2ccccc2N1 (stereo unspecified)	-31	-26	-9	5	.	.	.
COc1nc(Nc2ccc(C(C)C)cc2)nc(OC)n1	-9	-55	-13	-8	.	.	.
CC1CCCN(CCOc2cccc(Oc3ccccc3)c2)C1 (stereo unspecified)	50*	22	78	-20	56*	45	40
CCCOc1ccccc1C1NC(=O)NC(C)=C1C(=O)OCCOC (stereo unspecified)	-4	-20	-12	21	.	.	.
O=c1c2sc(-c3ccccc3)cc2nc2n1CCC2	55*	-91	-7	113*	49	45	30
C[C@]12C=C[C@H](O)CC1=CCC1C2CC[C@@]2(C)C1CCC21OCCO1 (stereo partly specified)	57*	.	28	.	71*	.	.
CCn1c(=O)c(C(=O)NNC(=O)c2ccc(Cl)cc2Cl)c(O)c2ccccc21	55*	12	0	?	75*	21	25
COc1cc(CNC(C)c2ccccc2)cc(Cl)c1OCC(=O)Nc1ccccc1 (stereo unspecified)	53*	4	8	-7	44	.	.
CC1Oc2ccccc2N(Cc2ccccc2F)C1=O (stereo unspecified)	-74	-2	-2	-10	.	.	.
Oc1ccc(N=Nc2ccc3c(c2)OCCO3)c(O)c1	50*	.	4	12	66*	.	.
CC1CN(CCOc2cccc(Oc3ccccc3)c2)CC(C)O1 (stereo unspecified)	23	19	80	-7	.	.	.
CCOC(=O)N1C(=O)C2(CCCCC2)N(c2ccccc2Cl)C1=S	64*	38	95	-82	67*	34	51*
CC(=O)Nc1cc(C(F)(F)F)ccc1OCCOc1ccccc1	19	.	-21	-3	.	.	.
O=C(CSc1ccc(Cl)cc1)N1N=CCC1c1ccccc1 (stereo unspecified)	-28	.	8	21	.	.	.
COc1cc(C2C(C#N)=C(C)NC3=C2C(=O)CC(C)(C)C3)ccc1OCCO (stereo unspecified)	-1	-13	-2	16	.	.	.
Cc1nn(-c2ccccc2)c(N)c1C(O)(C(F)(F)F)C(F)(F)F	-33	26	23	-9	.	.	.
